DT40 TDP1 no CPT: qHTS for Inhibitors of human tyrosyl-DNA phosphodiesterase 1 (TDP1): qHTS in cells in absence of CPT | hit rate 15% among 420,000 | DT40 Tdp1-/- hTDP1 cells, no CPT, ATP luminescence, 48 h | Potency, µM (highest dose often 46.2 µM), for inactives: at the top dose activity change, negative = growth inhibition, usual class: inhibitors; also: potency is read from the fitted curve at half-maximal effect; % is scaled to controls: 0 for no effect and ±100 for the full control effect; nearly all actives have a fitted effect of over 55% in size
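Compound effects on proliferation are scored in DT40 Tdp1-/-;hTDP1 cells in the absence of CPT. ATP levels (CellTiter-Glo luminescence) are recorded after a ≥48 hr, 37 °C incubation.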
MCF10A rerep: inducers of DNA re-replication in MCF 10A breast cells; MCF 10A DNA re-replication, Hoechst nuclear intensity, 48 h; Potency, µM (highest dose often 46.1 µM), for inactives: top-dose activity, positive = re-replication, hits mostly activators; hit rate 2.9% among 350,000; also: potency is read from the fitted curve at half-maximal effect; % of control where 0% means no effect; nearly all actives have a fitted effect of over 50% in size
TDP1 cell CPT: growth inhibition of DT40 Tdp1-/-;hTDP1 cells with camptothecin (screen for TDP1 inhibitors). chicken DT40 Tdp1-/-;hTDP1 cells + 20 nM CPT, ATP luminescence, 48 h. Potency, µM (top dose mostly 46.2 µM), for the others: at the highest dose activity change, negative = growth inhibition, usual class: inhibitors. hit rate 12% among 420,000. AID 686979; also: potency is read from the fitted curve at half-maximal effect; % is scaled to controls: 0 for no effect and ±100 for the full control effect; nearly all actives have a fitted effect of over 55% in size
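Cell growth measured by CellTiter-Glo luminescence after a minimum 48 h, 37 C compound exposure with 20 nM CPT in Tdp1-knockout DT40 cells stably expressing hTDP1, seeded 400/well; qHTS titration format.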
SW480 rereplic: inducers of DNA re-replication in SW480 colon cancer cells. SW480 DNA re-replication, Hoechst DNA content imaging, 48 h. Potency, µM (titrated, usually from 46.1 µM), inactives show at the top dose re-replication activation, most hits filed as activators. hit rate 1.8% among 340,000. AID 624297; also: potency is read from the fitted curve at half-maximal effect; % of control where 0% means no effect; nearly all actives have a fitted effect of over 55% in size
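Quantitative HTS format with DMSO vehicle controls; 48 hr drug incubation at 37 C, then 40 min Hoechst staining and scanning imager measurement at 405 nm excitation.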
IL-1B inflam inh: inflammasome signaling inhibition, IL-1 beta readout. activity change, % at 57.5 µM. hit rate 4.7% among 360,000. THP-1 LPS/ATP IL-1B secretion, AlphaLISA, 16 h; stronger effect = lower value. AID 743279; in the data active = activity change below about -50%; inconclusive = mostly about -30% to -49%; also: % is scaled to controls: 0 for no effect and ±100 for the full control effect
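Secreted IL-1B measured by AlphaLISA bead assay after 16 h compound exposure of THP-1 cells; compounds (final up to 57.5 uM) added 1 h before LPS (250 ng/mL) and ATP (1.25 mM) stimulation; lower signal means less secretion.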
BCR signal inh: chronic active BCR signaling inhibition. ABC-DLBCL IkBa-CBG/CBR reporter, luminescence ratio, 4 h. Potency, µM (series often up to 46.1 µM), for the others: at the highest dose activity change, negative = inhibition, hits mostly inhibitors. hit rate 0.05% among 340,000. AID 493014; active = well fitted inhibition curve with a large enough effect in the signal ratio, with a control signal flat, not every such curve was filed as active; inconclusive = small, poorly fitted or top-dose-only effect, or effect the other way, or a change in a side signal; the % refers to the signal ratio;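 also: potency is read from the fitted curve at half-maximal effect; plate controls were basal doxycycline-induced cells for no effect and cells given 10 µM MG132 for full effect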
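Concentration-response series (up to 46 uM) were applied to TMD8 dual-reporter cells for 4 h at 37C with doxycycline. Green/red ratio, after filter-overlap correction, defined %Activity; red signal alone was normalised to basal cells and zero luminescence.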
* hit, by the source's call; ? = inconclusive; . = no result shown; [ ] = another dose, or the depositor's remark. This is a sample that favours compounds with a hit; in the whole collection about 19% have one here. Unless noted, calls follow the shape of the dose curve; as a rule, active = well fitted curve in the direction sought with a large enough effect; inconclusive = small, poorly fitted or top-dose-only effect, or another doubt; inactive = no such curve, though single readings can be large; an effect the other way counts as inactive or inconclusive.

SMILES	DT40 TDP1 no CPT	MCF10A rerep	TDP1 cell CPT	SW480 rereplic	IL-1B inflam inh	BCR signal inh
CCN(C(=S)Nc1ccc(Oc2ccccc2)cc1)c1ccccc1	?	?	-6%	?	14	0%
COc1cc(=O)n2c(c1C(=O)N(C)Cc1nonc1C)CCN(Cc1ccccc1Cl)CC2	-3%	.	5%[9.04 µM]	.	.	.
Nc1nc(SCC(=O)O)c2[nH]cnc2n1	7%	.	-1%	.	.	.
C=CCS(=O)(=O)c1nc2ccccc2s1	21µM*	7.3µM*	16µM*	?	-115*	?
Cc1cccc(COc2ccc(/C=N/NC(=O)c3nnn(-c4nonc4N)c3COc3ccc(F)cc3)cc2)c1	?	15µM*	?	?	-13	4%
CCN(CC(=O)NCc1cccs1)C(=O)c1ccccc1Cl	-5%	-2%	-5%	-4%	6	4%
COc1ccc(N(C(=O)c2ccncc2)S(=O)(=O)c2ccc(F)cc2)cc1	.	.	.	.	.	-8%
CCCOc1ccc(NC(=O)C2CC(=O)N/C(=N/N=C(C)/C=C/c3ccc(N(C)C)cc3)S2)cc1 (configuration not stated)	?	5.2µM*	?	18µM*	-17	-8%
O=C(OCc1nnc(-c2ccc(Cl)cc2)o1)c1ccc(O)cc1	-15%	11%	7%	-1%	35	0%
Clc1ccccc1Nc1nc(-c2cccnc2)cs1	?	-4%	-1%	-5%	-87*	?
C[C@H](C[C@H](O)[C@H]1OC1(C)C)C1=C2C[C@H](O)C3[C@@]4(C)CCC(=O)C(C)(C)C4CC[C@]3(C)[C@@]2(C)CC1 (some centres not stated)	15µM*	?	7.3µM*	?	-7	-1%
CCOC(=O)N1CCC(N2C(=O)c3ccccc3C2Nc2cc(C)cc(C)c2)CC1 (configuration not stated)	15µM*	-3%	?	-5%	-3	-6%
Cc1ccccc1-c1nnc(SCC(=O)Nc2cccnc2Cl)o1	16µM*	-18%	13µM*	-8%	15	-4%
CCN(CC)CCCNC(=O)c1cc2nc(-c3ccccc3)cc(C(F)(F)F)n2n1	4%	1µM*	-8%	-8%	-6	-1%
Cc1cccc(Sc2c(C=O)c3ccccc3n2C)c1	-13%	?	6%	5%	-14	?
O=S(=O)(Nc1ccc(C(O)(C(F)(F)F)C(F)(F)F)cc1)c1cccc2ccccc12	21µM*	.	16µM*	.	0	.
CN(C)S(=O)(=O)c1ccc2c(c1)nc(CCC(=O)NCC(=O)Nc1ccc(F)c(F)c1F)n2C	?	.	-3%	.	44	.
Brc1ccc(-c2csc3[n+]2CCCCC3)cc1	?	16%	-4%	-2%	7	?
COCC1CCN(Cc2cn[nH]c2-c2cc(OC)c(OC)c(OC)c2)CC1	-3%	-1%	1%	-2%	39	?
NC(CO)c1csc(Nc2ccc(C(F)(F)F)cn2)n1 (configuration not stated)	?	.	?	.	-5	.
CCc1c(-c2ccc(Cl)cc2)ncn1Cc1cccc(-c2ccccc2)c1	7.3µM*	.	6.5µM*	.	-18	.
Cc1cc(Cl)nc2nc(Cl)ccc12	5.6µM*	.	?	.	.	.
C/C(=N\NC(=O)c1cc(-c2cccs2)nc2ccccc12)c1ccccn1	0.73µM*	?	0.65µM*	1.6µM*	190	?
Cc1cc(NC(=O)c2ccc(Cl)c(S(=O)(=O)N3CCCCC3)c2)no1	?	10%	-30%	?	7	-2%
CCCc1c(Cc2cccc(F)c2)ncn1Cc1cccc(-c2ccccc2)c1	3.7µM*	.	3.3µM*	.	.	.
